Measurements: PubChem BioAssay
Activity calls are given as the source filed them.

Columns and labels:
[1] = system: PRMT1 (protein arginine N-methyltransferase 1); assay: PRMT1 binders on small-molecule microarrays, primary screen, biochemical, small-molecule microarray, 635 nm fluorescence (AID 1088); conditions: small-molecule microarray binding, higher = more signal;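 further: binding of Prmt1 protein to compounds spotted on small-molecule microarray slides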
[2] = yeast growth modulation, basal conditions, primary screen, YJM789 clinical isolate, OD600, 24 h (AID 1089);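 further: growth of clinical yeast isolate S. cerevisiae YJM 789 seeded 1000 cells per well; test concentration not given here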; conditions: S. cerevisiae YJM789 growth, higher = more signal, called active from +8 up or from −8 down
[3] = fission yeast growth modulation, primary screen, strain 972, OD600, 24 h, no modulator (AID 1090);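 further: basal condition with compound alone and no growth modifier present; test concentration not given here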; conditions: S. pombe 972 growth, higher = more signal, called active from +8 up or from −8 down
[4] = S. cerevisiae growth modulation with rapamycin, primary screen, strain BY4716, OD600, 96 h (AID 1091); conditions: higher = more signal, called active from +8 up or from −8 down; further: test concentration not given here
[5] = molecular target: Torsin-1A-interacting protein 2 (Homo sapiens) (UniProt Q8NFQ8); assay: LULL1 binders on small-molecule microarray, primary screen, cell lysate, human LULL1 lysate, 635/667 nm fluorescence (AID 1092); conditions: hLULL1 lysate binding, 635 nm fluorescence, higher = more signal;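 further: probe is lysate of COS7 cells overexpressing human LULL1; score merges per-feature 667 nm fluorescence with signal-to-noise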
Chain of Torsin-1A-interacting protein 2 (Homo sapiens) (Q8NFQ8 whole entry, looked up): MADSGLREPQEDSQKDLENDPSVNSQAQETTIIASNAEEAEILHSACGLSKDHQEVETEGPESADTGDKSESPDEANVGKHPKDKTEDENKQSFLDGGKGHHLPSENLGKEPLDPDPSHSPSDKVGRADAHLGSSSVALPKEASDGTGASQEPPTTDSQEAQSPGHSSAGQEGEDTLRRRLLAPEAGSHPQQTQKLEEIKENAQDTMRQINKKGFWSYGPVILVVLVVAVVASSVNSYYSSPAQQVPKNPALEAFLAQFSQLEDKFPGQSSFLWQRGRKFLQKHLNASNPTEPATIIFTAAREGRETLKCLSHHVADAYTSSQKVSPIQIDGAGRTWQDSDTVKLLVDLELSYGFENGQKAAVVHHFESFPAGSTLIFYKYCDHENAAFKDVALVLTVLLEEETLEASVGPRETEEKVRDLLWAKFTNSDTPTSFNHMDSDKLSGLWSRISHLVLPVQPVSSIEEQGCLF

[6] = E. coli growth modulation, two-sided OD650, primary screen, E. coli filamentation project, strain DRC41, 24 h (AID 1093); conditions: OD650, 24 h, higher = more signal, called active from +8 up or from −8 down;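 further: MC1000 strain lacking acrAB efflux and sulA so SOS filamentation is blocked; test concentration not given here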
[7] = small-molecule microarray binders of probe aLefty2, primary screen, biochemical, biotinylated probe, 635/667 nm fluorescence (AID 1094); conditions: higher = more signal;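 further: score merges spot fluorescence near 667 nm with spot signal-to-noise ratio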
[8] = system: Noggin (protein binding on small-molecule microarray); assay: Noggin binders on small-molecule microarray, primary screen, biochemical, 635/667 nm fluorescence (AID 1095); conditions: 635 nm fluorescence, higher = more signal;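 further: score merges 667 nm feature fluorescence with signal to noise over triplicate slides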
[9] = molecular target: Neurogenic locus notch homolog protein 3 (Homo sapiens) (UniProt Q9UM47); assay: NOTCH3 binders on small-molecule microarray, primary screen, biochemical, 635/667 nm fluorescence (AID 1096); conditions: NOTCH3 binding, 635 nm fluorescence, higher = more signal
Chain of Neurogenic locus notch homolog protein 3 (Homo sapiens) (Q9UM47 whole entry, looked up): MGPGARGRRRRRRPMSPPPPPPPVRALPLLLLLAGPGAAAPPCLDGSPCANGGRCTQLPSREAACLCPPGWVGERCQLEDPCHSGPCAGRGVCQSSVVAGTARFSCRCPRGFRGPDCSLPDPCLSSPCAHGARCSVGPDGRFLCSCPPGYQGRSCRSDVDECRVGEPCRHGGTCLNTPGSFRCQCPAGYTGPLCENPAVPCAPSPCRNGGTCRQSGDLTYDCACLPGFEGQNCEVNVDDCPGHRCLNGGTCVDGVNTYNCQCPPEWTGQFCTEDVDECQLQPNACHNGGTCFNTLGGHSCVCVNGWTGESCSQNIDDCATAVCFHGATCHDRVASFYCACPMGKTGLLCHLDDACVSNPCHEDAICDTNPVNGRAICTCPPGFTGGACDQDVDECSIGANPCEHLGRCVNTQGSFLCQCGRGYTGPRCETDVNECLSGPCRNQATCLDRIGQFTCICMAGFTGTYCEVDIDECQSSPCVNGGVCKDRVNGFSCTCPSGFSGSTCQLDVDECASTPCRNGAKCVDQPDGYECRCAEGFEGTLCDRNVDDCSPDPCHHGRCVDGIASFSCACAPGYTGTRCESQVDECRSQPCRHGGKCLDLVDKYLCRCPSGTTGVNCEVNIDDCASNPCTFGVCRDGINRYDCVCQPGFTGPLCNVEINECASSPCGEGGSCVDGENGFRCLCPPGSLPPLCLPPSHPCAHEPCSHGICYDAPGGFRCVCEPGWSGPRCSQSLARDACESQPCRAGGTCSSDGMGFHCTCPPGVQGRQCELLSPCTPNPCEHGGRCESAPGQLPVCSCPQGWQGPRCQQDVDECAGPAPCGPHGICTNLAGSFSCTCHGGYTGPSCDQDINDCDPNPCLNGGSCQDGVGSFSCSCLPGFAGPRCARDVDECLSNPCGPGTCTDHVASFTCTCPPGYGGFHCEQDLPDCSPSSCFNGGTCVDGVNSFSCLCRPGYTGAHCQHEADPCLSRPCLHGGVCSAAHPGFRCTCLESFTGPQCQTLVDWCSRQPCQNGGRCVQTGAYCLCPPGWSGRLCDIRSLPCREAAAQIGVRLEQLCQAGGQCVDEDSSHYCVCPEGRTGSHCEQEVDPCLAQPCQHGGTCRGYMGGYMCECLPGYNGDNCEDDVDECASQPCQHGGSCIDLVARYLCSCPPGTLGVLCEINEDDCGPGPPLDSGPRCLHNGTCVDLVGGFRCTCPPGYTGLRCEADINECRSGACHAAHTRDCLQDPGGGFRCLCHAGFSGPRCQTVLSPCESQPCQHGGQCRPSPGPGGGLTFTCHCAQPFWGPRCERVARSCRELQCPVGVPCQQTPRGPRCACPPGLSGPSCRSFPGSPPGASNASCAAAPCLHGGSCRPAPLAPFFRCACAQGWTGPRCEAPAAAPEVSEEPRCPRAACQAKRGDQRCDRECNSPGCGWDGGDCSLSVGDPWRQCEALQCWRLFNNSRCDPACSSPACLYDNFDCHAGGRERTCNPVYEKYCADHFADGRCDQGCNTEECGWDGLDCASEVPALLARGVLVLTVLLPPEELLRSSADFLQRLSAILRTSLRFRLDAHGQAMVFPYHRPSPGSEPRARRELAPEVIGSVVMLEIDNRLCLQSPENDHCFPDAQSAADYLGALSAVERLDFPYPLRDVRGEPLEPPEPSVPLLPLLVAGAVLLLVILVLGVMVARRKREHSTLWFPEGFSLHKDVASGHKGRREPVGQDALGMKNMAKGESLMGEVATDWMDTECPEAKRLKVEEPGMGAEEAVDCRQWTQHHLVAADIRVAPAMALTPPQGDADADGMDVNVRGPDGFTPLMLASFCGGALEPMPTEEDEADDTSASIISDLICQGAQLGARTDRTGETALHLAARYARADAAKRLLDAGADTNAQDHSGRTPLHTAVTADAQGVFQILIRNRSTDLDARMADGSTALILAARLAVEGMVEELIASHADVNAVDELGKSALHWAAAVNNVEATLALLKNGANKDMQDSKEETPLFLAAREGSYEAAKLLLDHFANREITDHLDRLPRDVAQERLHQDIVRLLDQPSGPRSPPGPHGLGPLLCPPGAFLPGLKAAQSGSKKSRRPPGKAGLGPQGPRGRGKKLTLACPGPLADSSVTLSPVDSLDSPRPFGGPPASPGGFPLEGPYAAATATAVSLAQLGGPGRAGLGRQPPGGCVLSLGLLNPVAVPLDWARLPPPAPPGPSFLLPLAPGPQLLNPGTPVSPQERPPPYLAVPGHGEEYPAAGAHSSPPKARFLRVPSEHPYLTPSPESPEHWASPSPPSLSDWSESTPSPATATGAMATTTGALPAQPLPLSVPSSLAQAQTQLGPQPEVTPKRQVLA

[10] = small-molecule microarray binders of probe aEGFR, primary screen, biochemical, biotinylated probe, 635/667 nm fluorescence (AID 1097); conditions: higher = more signal;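 further: probe is a biotinylated anti-EGFR antibody binding compounds printed on slides; score combines fluorescence near 667 nm and signal to noise of each spot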
[11] = system: Plasmodium falciparum Sir2 (PF13_0152, Sir2A); assay: pfSir2 binders on small-molecule microarrays, primary screen, biochemical, small-molecule microarray, 635 nm fluorescence (AID 1098); conditions: small-molecule microarray binding, fluorescence 635 nm; higher = more signal;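 further: score merges spot fluorescence intensity with its signal-to-noise ratio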
[12] = small-molecule microarray binders of probe aDKK1, primary screen, biochemical, biotinylated probe, 635/667 nm fluorescence (AID 1099); conditions: higher = more signal;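 further: score merges 667nm spot fluorescence with signal to noise across triplicate slides; reference of the scale not given here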
[13] = small-molecule microarray binders of probe aCHRDL2, primary screen, biochemical, biotinylated probe, 635/667 nm fluorescence (AID 1100); conditions: higher = more signal
[14] = splicing luciferase reporter signal modulators, primary screen, spliceosome inhibition project, cell-based, HEK293, splice +/- reporter (AID 1101); conditions: luminescence, 24 h, higher = more signal, called active from +8 up or from −8 down;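 further: HEK293 cells carrying a splicing-competent luciferase reporter gene; test concentration not given here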
[15] = molecular target: Fibroblast growth factor 10 (Homo sapiens) (UniProt O15520); assay: FGF10 binders on small-molecule microarrays, primary screen, biochemical, small-molecule microarray, 635 nm fluorescence (AID 1102); conditions: FGF10 binding, fluorescence 635 nm, higher = more signal
Chain of Fibroblast growth factor 10 (Homo sapiens) (O15520 whole entry, looked up): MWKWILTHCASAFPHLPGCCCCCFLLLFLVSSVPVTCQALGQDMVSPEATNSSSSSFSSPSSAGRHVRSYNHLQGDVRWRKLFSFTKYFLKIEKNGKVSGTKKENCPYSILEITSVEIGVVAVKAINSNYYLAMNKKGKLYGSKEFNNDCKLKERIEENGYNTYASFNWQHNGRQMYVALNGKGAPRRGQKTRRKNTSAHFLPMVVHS

[16] = system: glycogen synthase kinase-3 (GSK3A per assay name; protocol says GSK3B); assay: GSK3 binders on small-molecule microarrays, primary screen, biochemical, small-molecule microarray, 635 nm fluorescence, GSK3A (AID 1103); conditions: small-molecule microarray binding, fluorescence 635 nm; higher = more signal; further: the record names both GSK3A and GSK3B
[17] = molecular target: Epidermal growth factor receptor (Homo sapiens) (UniProt P00533); assay: EGFR binders on small-molecule microarrays, primary screen, biochemical, small-molecule microarray, 635 nm fluorescence (AID 1104); conditions: EGFR binding, higher = more signal;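 further: score merges 667 nm emission intensity with spot signal to noise over triplicate slides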
Chain of Epidermal growth factor receptor (Homo sapiens) (P00533 whole entry, looked up): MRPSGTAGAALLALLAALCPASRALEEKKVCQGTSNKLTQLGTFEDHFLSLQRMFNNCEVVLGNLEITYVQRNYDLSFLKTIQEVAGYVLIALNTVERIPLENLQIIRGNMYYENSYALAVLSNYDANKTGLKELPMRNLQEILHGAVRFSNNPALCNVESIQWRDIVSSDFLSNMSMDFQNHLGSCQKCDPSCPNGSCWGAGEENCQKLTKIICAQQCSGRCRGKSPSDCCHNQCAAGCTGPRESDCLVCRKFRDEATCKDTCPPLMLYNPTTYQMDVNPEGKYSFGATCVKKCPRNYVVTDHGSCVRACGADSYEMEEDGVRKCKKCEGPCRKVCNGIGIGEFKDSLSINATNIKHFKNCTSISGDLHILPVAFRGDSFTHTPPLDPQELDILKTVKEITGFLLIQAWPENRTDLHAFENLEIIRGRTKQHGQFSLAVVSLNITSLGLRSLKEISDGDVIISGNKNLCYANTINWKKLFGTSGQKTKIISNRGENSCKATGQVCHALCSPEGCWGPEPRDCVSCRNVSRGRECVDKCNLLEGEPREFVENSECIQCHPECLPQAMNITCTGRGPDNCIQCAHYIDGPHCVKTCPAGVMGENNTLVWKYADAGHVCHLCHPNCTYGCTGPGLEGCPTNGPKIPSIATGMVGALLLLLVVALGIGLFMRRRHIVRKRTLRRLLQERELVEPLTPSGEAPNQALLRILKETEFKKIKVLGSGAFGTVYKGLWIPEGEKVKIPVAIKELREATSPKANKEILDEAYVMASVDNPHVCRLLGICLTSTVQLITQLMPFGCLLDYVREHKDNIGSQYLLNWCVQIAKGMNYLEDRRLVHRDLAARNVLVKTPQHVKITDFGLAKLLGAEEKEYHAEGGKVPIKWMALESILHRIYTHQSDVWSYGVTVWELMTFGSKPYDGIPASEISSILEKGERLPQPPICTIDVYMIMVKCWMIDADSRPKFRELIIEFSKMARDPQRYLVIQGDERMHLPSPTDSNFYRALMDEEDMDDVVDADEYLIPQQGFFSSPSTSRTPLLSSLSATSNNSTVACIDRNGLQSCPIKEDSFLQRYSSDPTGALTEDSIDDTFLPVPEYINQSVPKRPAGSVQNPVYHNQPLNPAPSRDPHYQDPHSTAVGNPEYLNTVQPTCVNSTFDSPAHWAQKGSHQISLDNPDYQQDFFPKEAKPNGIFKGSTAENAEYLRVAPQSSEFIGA

[18] = molecular target: Follistatin-related protein 3 (Homo sapiens) (UniProt O95633); assay: FSTL3 binders on small-molecule microarrays, primary screen, biochemical, small-molecule microarray, 635 nm fluorescence (AID 1105); conditions: FSTL3 binding, higher = more signal;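 further: score merges emission near 667 nm and signal to noise per printed spot across three slides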
Chain of Follistatin-related protein 3 (Homo sapiens) (O95633 whole entry, looked up): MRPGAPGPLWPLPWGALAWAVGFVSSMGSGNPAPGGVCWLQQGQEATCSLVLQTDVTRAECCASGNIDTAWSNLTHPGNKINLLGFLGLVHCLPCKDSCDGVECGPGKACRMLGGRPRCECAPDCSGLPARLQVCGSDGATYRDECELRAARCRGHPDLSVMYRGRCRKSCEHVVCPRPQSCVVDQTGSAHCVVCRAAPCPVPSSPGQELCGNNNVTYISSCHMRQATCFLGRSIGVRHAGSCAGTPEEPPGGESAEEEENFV

[19] = molecular target: Dickkopf-related protein 1 (Homo sapiens) (UniProt O94907); assay: DKK1 binders on small-molecule microarrays, primary screen, biochemical, small-molecule microarray, 635 nm fluorescence scan (AID 1106); conditions: DKK1 binding, higher = more signal;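 further: score merges emission near 667 nm with signal to noise over three replicate slides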
Chain of Dickkopf-related protein 1 (Homo sapiens) (O94907 whole entry, looked up): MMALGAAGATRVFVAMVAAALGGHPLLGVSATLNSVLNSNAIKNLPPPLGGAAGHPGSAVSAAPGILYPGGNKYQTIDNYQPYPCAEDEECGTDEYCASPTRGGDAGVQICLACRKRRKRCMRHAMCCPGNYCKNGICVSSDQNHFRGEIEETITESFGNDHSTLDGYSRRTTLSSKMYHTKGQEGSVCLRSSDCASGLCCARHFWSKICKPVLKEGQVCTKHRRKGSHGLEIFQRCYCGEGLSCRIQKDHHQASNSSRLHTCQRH

[20] = system: Inhibin beta A chain (activin A); assay: INHBA (activin A) binders on microarrays, primary screen, biochemical, small-molecule microarray, 635 nm fluorescence scan (AID 1107); conditions: small-molecule microarray binding, higher = more signal;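 further: mouse activin A protein probed at 4.33 µg/mL on printed slides; score merges bound-protein fluorescence near 667 nm with spot signal-to-noise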

| Compound | composite z-score [1] | z-score [2] | z-score [3] | z-score [4] | composite z-score [5] | z-score [6] | composite z-score [7] | composite z-score [8] | composite z-score [9] | composite z-score [10] | composite z-score [11] | composite z-score [12] | composite z-score [13] | z-score [14] | composite z-score [15] | composite z-score [16] | composite z-score [17] | composite z-score [18] | composite z-score [19] | composite z-score [20] |
| --- | --- | --- | --- | --- | --- | --- | --- | --- | --- | --- | --- | --- | --- | --- | --- | --- | --- | --- | --- | --- |
| CCCCO[C@H]1C[C@H]2C(Br)=C[C@@]1(CO)C(=O)[C@]21CO1 | 0.638 | -1.48 (inactive) | -2.1 (inactive) | -1.29 (inactive) | -0.0735 | 2.62 (inactive) | -0.341 | 0.648 | 0.237 | -0.109 | -0.145 | -0.482 | -1.04 | -1.53 (inactive) | 0.136 | -0.243 | 0.156 | 0.184 | 0.308 | 0.363 |
| C=C(COC)C(=O)CC[C@H](OC(=O)c1ccccc1-c1ccccc1C(=O)O)c1cccc(OCCO)c1 | 1.54 | -22.6 (active) | -20.5 (active) | -3.63 (inactive) | 4.32 | 0.573 (inactive) | -0.195 | 2.09 | 0.985 | 0.0004 | 1.74 | -0.0615 | -0.462 | -3.03 (inactive) | 1.71 | 0.829 | 0.397 | 1.33 | 1.94 | 1.01 |
| CSCC[C@@H]1NC(=O)CC=C[C@@H](C)COC(=O)[C@H](CCSC)NC(=O)CC=C[C@@H](C)COC1=O | -0.153 | -0.981 (inactive) | -1.12 (inactive) | -1.03 (inactive) | -0.452 | -0.566 (inactive) | -0.137 | 0.877 | -0.35 | -0.128 | -0.191 | -0.396 | -0.607 | -1.02 (inactive) | 0.435 | 0.0287 | 0.434 | 0.678 | 1.12 | -0.149 |
| CO[C@H]1COC(=O)[C@H](C)NC(=O)CC=C[C@@H](C)[C@H](NS(=O)(=O)c2ccc(C)cc2)COC(=O)CC=C[C@@H]1C | 0.0763 | -0.733 (inactive) | -0.635 (inactive) | -1.1 (inactive) | -0.876 | 0.119 (inactive) | -0.186 | 0.678 | -0.734 | -0.119 | 0.997 | -0.667 | -1.28 | -0.489 (inactive) | 0.27 | -0.0078 | 0.778 | 0.956 | 0.979 | 1.47 |
| COc1ccc([Si](C)(C)[C@@H]2[C@@H](CCO)O[C@]3(C(=O)N(Cc4ccc(NC(=O)[C@H](C)O)cc4)c4ccccc43)[C@H]2C)cc1 | 1.47 | 3.17 (inactive) | -1.06 (inactive) | 14.8 (active) | 2.42 | 1.78 (inactive) | 0.12 | 0.123 | 0.62 | -0.102 | 1.3 | 0.305 | 0.161 | -4.19 (inactive) | 0.245 | 0.993 | 0.226 | 0.335 | 0.0302 | 0.316 |
